# From PubChem BioAssay
# Assay: small-molecule microarray binders of probe aLefty2, primary screen, biochemical, biotinylated probe, 635/667 nm fluorescence (AID 1094);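 further: score merges spot fluorescence near 667 nm with spot signal-to-noise ratio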
# Conditions: higher = more signal
row,Compound,composite z-score
1,O=C1C[C@@](C(=O)O)(c2ccc([N+](=O)[O-])cc2)[C@@H](c2ccc(CO)cc2)N1CC12CC3CC(CC(C3)C1)C2,0.0446
2,Cc1ccc(S[C@]2(C(=O)O)CC(=O)N(Cc3ccccc3C(F)(F)F)[C@@H]2c2ccc(CO)cc2)cc1,-0.0732
3,COC(=O)c1ccc(OC)c(/C=C\CC(CCc2ccccc2)OC(C)=O)c1 (stereo not drawn),-0.154
4,C#CCNS(=O)(=O)N(C)C,-0.139
5,O=C1CSC(c2cccc([N+](=O)[O-])c2)N1c1ccccc1 (stereo not drawn),-0.0163
6,CCN(CC)c1ccc(N2CC=CC34O[C@@H]5/C=C\CCCOC(=O)C5[C@H]3C(=O)N(CCCCCO)[C@@H]4C2=O)cc1 (stereo partly drawn),-0.231
7,OCc1ccc(-c2cc[n+](Cc3cccc(OC(F)(F)F)c3)cc2)cc1,0.353
8,COCC1=C([C@H](O)CCc2ccccc2)[C@H](CO)[C@@H]2C(=O)N(C)C(=O)[C@@H]2C1,-0.184
9,COC(=O)[C@@]1(Cc2ccc(F)cc2)[C@H]2c3cc(C(=O)N(C)C)n(Cc4ccc(C)c(F)c4F)c3C[C@H]2CN1C(=O)c1ccccc1,0.439
10,CCOC(=O)C[C@H]1[C@H](OC(=O)c2ccc(C(=O)c3ccccc3)cc2)[C@@H](NC(=O)C2CCCCC2)c2cc(OCCCO)ccc2N1C(=O)Cc1ccc(OC)cc1,0.0044
11,CCCN1C(=O)[C@@]2(Cc3ccccc3)N=C(c3ccc(OCCCO)cc3)O[C@H]2c2ccccc21,0.152
12,O=C1C2C=CC(C(O)c3ccccn3)N(Nc3ccccc3)C2C(=O)N1c1ccccc1 (stereo not drawn),-0.0991
13,COc1cc(C(O)C2C=CC3C(=O)N(C)C(=O)C3N2NC(=O)OC(C)(C)C)cc(OC)c1OC (stereo not drawn),0.604
